The panel holds about 83,000 compounds, 20% with a hit somewhere; the sample as a whole holds those more often.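 How to read the values: 0–100, growth inhibition (40 = 60% inhibited); 0, no net growth; -100 to 0, cell death (-40 = 40% of starting cells died; -100 = all dead).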 Unmarked numbers belong to inactive results. Calls of active or inactive are those of the source. Rule for the calls: active = growth percent below 10; inactive = the rest.
Key:
Assay in all cases: NCI-60 one-dose screen, 48 h (100 = growth as untreated, 0 = no growth, -100 = all killed)
Settings in all cases: 10 µM unless noted
OVCAR-5 ovarian = tested on: OVCAR-5 ovarian
OVCAR-4 ovarian = tested on: OVCAR-4 ovarian
SK-OV-3 ovarian = tested on: SK-OV-3 ovarian
IGROV1 ovarian = tested on: IGROV1 ovarian
OVCAR-3 ovarian = tested on: OVCAR-3 ovarian
HS 578T breast = tested on: HS 578T breast
NCI/ADR-RES ovarian = tested on: NCI/ADR-RES ovarian
T-47D breast = tested on: T-47D breast
OVCAR-8 ovarian = tested on: OVCAR-8 ovarian

Row | SMILES | growth (OVCAR-5 ovarian) | growth (OVCAR-4 ovarian) [%] | growth (SK-OV-3 ovarian) | growth (IGROV1 ovarian) | growth (OVCAR-3 ovarian) | growth (HS 578T breast) | growth (NCI/ADR-RES ovarian) | growth (T-47D breast) | growth (OVCAR-8 ovarian)
1 | O=C1Cc2cc(CCn3cncn3)c(Cl)cc2N1 | 87.4% | 86.8 | 79.3% | 84.7% | 71.7% | 28.6% | 52.9% | 99.1% | 
2 | O=C1/C(=C/c2ccc([N+](=O)[O-])o2)Oc2ccc(Cl)cc21 | 46.1% |  | 85.6% |  | -74.5% (active) | 68.7% | 56.1% | -28.9% (active) | -14.9% (active)
3 | CCN(CC)c1ccc(C(O)C2=CC(=O)c3ccccc3C2=O)cc1 (stereo unspecified) | -23.8% (active) |  | 73.1% | -42.7% (active) | -77.2% (active) | -10.6% (active) | 84.4% | -60.6% (active) | -3.87% (active)
4 | O=Nc1ccc(O)c(=O)cc1 | 68.1% |  | 108% | 18.7% |  | 107% | 38% | 18.5% | 43.8%
5 | COc1ccc(/C=C2\COc3ccc(O)c(O)c3C2=O)cc1OC | -16.6% (active) |  | 40.2% | -33.4% (active) | -16.7% (active) | 17.8% | 2.76% (active) | -5.4% (active) | 8.42% (active)
6 | CC(=O)c1cc(C(=O)c2ccc3c(c2)Sc2ccccc2N3)c2c(C)cc(C)cn12 | 39.7% | 39.8 | 21% | 28.3% | -26.1% (active) | 20.5% | 12.9% | 48.2% | 
7 | Cc1nn(-c2ccc(Br)cc2)c2nc3c(nc12)C(=O)C(=O)c1ccccc1-3 | 100% | 88.3 | 93.6% | 81.9% | 101% | 105% | 86.4% | 91.2% | 
8 | NC(N)=N/N=C(/c1ccccc1)c1ccc(Cl)cc1 | 96% |  | 81.2% | 18.7% | 5.42% (active) | -22.5% (active) | 82.6% | 64.5% | 103%
9 | Cc1nn(-c2ccccc2)c2nc3c(nc12)C(=O)CCC3 | 104% | 81.4 | 99.7% | 96.6% | 98.8% | 97.1% | 94.8% | 79.2% | 
10 | COC(=O)[C@]1(CCSC)N[C@H](c2cn(-c3ccccc3)nc2C)[C@@H]2C(=O)N(c3ccc(C)cc3)C(=O)[C@@H]21 | 94.6% | 112 | 98.5% | 115% | 114% | 103% | 93.4% | 101% | 
11 | COc1ccc(OC)c(/C=C/c2nc(=S)n(-c3ccc(Cl)cc3)[nH]2)c1 | 116% |  | 73.5% | 40.1% | 29.4% | 98.7% |  | 72.5% | 88.6%
12 | N#CCCN(CCO)c1ccccc1 | 108% |  | 101% | 103% | 105% | 102% | 112% | 92% | 102%
13 | O=C1Cc2cc(CCN3CCN(CCOCCO)CC3)c(Cl)cc2N1Cc1ccc(-c2ccccc2-c2nn[nH]n2)cc1 | 96.6% | 89.6 | 93.8% | 107% | 94.5% | 85% | 90.6% | 101% | 
14 | COc1ccc(C(=O)/C=C/c2c(Cl)nc3c(c(C)nn3-c3ccccc3)c2-c2ccc(Br)cc2)cc1 | 99.6% | 107 | 97.3% | 116% | 115% | 113% | 108% | 100% | 
15 | Cc1ccc(C=C2C(Cl)=C(Cl)C(Cl)=C2Cl)cc1 | -80.7% (active) |  | -38.5% (active) |  | -85.1% (active) | -9.6% (active) | -3% (active) | -44.6% (active) | -42.9% (active)
